Screening results from PubChem BioAssay.
CHO-K1 Ca PAM = M1 PAM counterscreen hit in parental CHO-K1 cells | ATP EC20, Fluo-8 calcium fluorescence; 0% at ATP EC20, 100% at ATP max | activation, % at 3 µM | actives 0.02% (n = 360,000) | AID 602247;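 active = activation above the run cutoff, the mean activation of all test compounds plus 3 SD, cut at about 40% in these data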;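 note: peak over basal fluorescence ratio in a 140 s read after ATP addition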
M1 antag = blocks human M1 muscarinic receptor. AID 588852. actives 1.3% (n = 360,000). P11229. inhibition, % at 3 µM. CHO-K1 hM1, Fluo-8 calcium fluorescence, ACh EC80 antagonist;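 active = percent inhibition above its own plate's cutoff, namely the mean of that plate's compound wells plus 3 SD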;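 note: peak over basal fluorescence ratio during 140 s after agonist addition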
Target sequence (P11229 whole entry, looked up): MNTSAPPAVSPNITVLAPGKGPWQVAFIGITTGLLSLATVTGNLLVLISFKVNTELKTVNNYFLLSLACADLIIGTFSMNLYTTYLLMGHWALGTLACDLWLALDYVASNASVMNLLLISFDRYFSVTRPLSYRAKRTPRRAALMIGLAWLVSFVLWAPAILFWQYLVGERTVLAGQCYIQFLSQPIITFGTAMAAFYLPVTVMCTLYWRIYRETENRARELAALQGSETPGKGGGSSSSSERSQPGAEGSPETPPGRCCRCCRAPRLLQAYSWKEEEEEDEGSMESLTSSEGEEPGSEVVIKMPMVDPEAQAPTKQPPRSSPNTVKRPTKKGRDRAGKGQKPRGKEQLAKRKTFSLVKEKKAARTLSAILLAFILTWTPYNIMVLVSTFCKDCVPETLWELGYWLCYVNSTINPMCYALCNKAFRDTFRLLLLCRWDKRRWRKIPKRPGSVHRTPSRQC
M1 PAM = potentiates human M1 receptor response to acetylcholine | P11229 | CHO-K1 hM1, Fluo-8 calcium fluorescence, ACh EC20; 0% = ACh EC20, 100% = maximal ACh | activation, % at 3 µM | actives 0.088% (n = 360,000) | AID 588819; in the data active = activation above about 19%, passing the limit was not always enough
M1 ag parental = M1 agonist counterscreen hit in parental CHO-K1 cells; actives 0.48% (n = 360,000); AID 602248; activation, % at 3 µM; Fluo-8 calcium fluorescence; scaled to maximal ATP response, vehicle zero; in the data active = activation above about 15%;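 note: untransfected CHO-K1 host cells lacking M1 receptor as counterscreen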
M1 ag = human M1 muscarinic receptor agonism; CHO-K1 hM1, Fluo-8 calcium fluorescence, agonist mode; 0% DMSO, 100% acetylcholine EC100; activation, % at 3 µM; actives 0.33% (n = 360,000);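 active = activation above the run's mean compound activation plus 3 SD, cut at about 16% in these data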;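 note: peak over basal fluorescence ratio within a 140 s kinetic read after compound addition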
CHO-K1 Ca antag = nonselective inhibitor or artifact in parental CHO-K1 cells; ATP-induced calcium, Fluo-8 fluorescence; inhibition, % at 3 µM; actives 0.6% (n = 360,000);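 active = inhibition above a per-plate cutoff, the plate's mean sample inhibition plus 3 SD, cut at about 24% in these data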
Hits are given with their value; – = inactive. Sampled rows, rich in hits. Any-hit rate of the full collection: about 2.3%.

SMILES	CHO-K1 Ca PAM	M1 antag	M1 PAM	M1 ag parental	M1 ag	CHO-K1 Ca antag
Cc1nc(SCC(=O)NCc2ccco2)c2c(=O)n(C)c(=O)n(CC(C)C)c2n1	–	–	–	–	–	–
CCC[N+]1(CC#CCC(c2ccccc2)c2ccccc2)CCCCC1	–	63	–	–	–	–
O=S(=O)(NC1CCN(Cc2ccccc2)CC1)c1ccc2ccccc2c1	–	–	–	–	–	–
Cc1ccc(CN2C(=O)C(CC(C)C)Nc3ncnc(N4CCN(c5ccccn5)CC4)c32)cc1 (stereo not drawn)	–	34.2	–	–	–	–
Cc1cc(Cl)c(OCCOCCN2CCCC(C)C2)c(Br)c1 (stereo not drawn)	–	62	–	–	–	–
Cc1nc2c(OCC(=O)c3ccc(F)cc3)cccn2c1N(C)Cc1cccs1	–	–	–	–	–	–
C[C@@H]1CN([C@H](C)CO)C(=O)CCCn2nncc2CO[C@@H]1CN(C)S(C)(=O)=O	–	–	–	–	–	–
COc1ccccc1CN(C)C(=O)c1cc(-c2cccs2)nc2ccccc12	–	27	–	–	–	–
COc1ccc(S(=O)(=O)N2CCCCC2)cc1NC(=O)C1CC1(Cl)Cl (stereo not drawn)	–	–	–	–	–	–
CCOC(=O)c1oc2c(C)c(O)ccc2c(=O)c1-c1nncn1-c1ccccc1	–	–	–	–	–	30.9
CCNC(=S)NC1CC2CCCC(C1)N2CCc1ccccc1 (stereo not drawn)	–	72	–	–	–	–
COc1ccc(/C=C2\Sc3ccc(C(=O)NCCCN4CCCC4)cc3N(C)C2=O)cc1OC	–	–	–	–	–	–
C[C@H](O)[C@@H]1CN2CCc3c([nH]c4ccccc34)[C@@H]2C[C@@H]1N(C)Cc1cc(Cl)cc(Cl)c1	–	–	–	–	33	–
C[C@@H]1CN([C@@H](C)CO)C(=O)CCCn2cc(nn2)CO[C@H]1CN(C)S(=O)(=O)c1ccccc1F	–	–	–	–	–	–
O=c1cc(O)c2c(=O)n(-c3ccccc3)c3c(c2o1)CCCCCC3	–	–	–	–	–	23.7
O=C(CSc1nnc(SCc2ccccc2)s1)N/N=C/C=C\c1ccco1	–	–	–	16	–	–
N#Cc1ccc(OCC(O)CN2CCN(C(c3ccccc3)c3ccccc3)CC2)cc1 (stereo not drawn)	–	87.5	–	–	–	–
CCN1CCN(S(=O)(=O)c2cc(OCC(=O)NC3CCCCC3)c(C)cc2Cl)CC1	–	–	–	–	–	27
CCc1ccccc1NC(=O)CCc1c(C)nc(SC)nc1C	–	–	–	–	–	–
CN1CCN(C(=O)N(c2ccccc2)c2ccccc2)CC1	–	–	–	–	–	–
Cc1ccc(Sc2c([N+](=O)[O-])c(C)nn2C)cc1	–	87.9	–	–	–	–
Cc1ccccc1N1C(=O)CC(N(O)c2ccccc2)C1=O (stereo not drawn)	–	–	–	–	–	–
Cc1cc(NC(=O)c2ccc(N(C)S(=O)(=O)c3ccccc3)cc2)no1	–	–	–	17	–	–
CCOC(=O)C1CCN(c2ncnc3c2[nH]c2cccc(OC)c23)CC1	–	–	–	–	–	–
CCN(CCCC(=O)c1ccc(F)cc1)CCc1ccccc1	–	59	–	–	–	–
SMILES	CHO-K1 Ca PAM	M1 antag	M1 PAM	M1 ag parental	M1 ag	CHO-K1 Ca antag
COc1ccc(CCN2CC(O)=C(c3nc4ccccc4c(=O)[nH]3)C2=N)cc1OC	–	–	–	–	–	30
O=C(Nc1ccc2c(c1)OCO2)C1CC(=O)N(c2ccc(F)cc2)C1 (stereo not drawn)	–	–	–	–	–	–
CN(C)CCCC(C)(O)C(C)(C)c1ccccc1 (stereo not drawn)	–	–	–	–	–	–
COc1ccc(C(=O)NC(=S)NNC(=O)c2c(-c3ccccc3)noc2C)cc1OC	–	–	–	–	–	–
O=C(O)c1ccc(NS(=O)(=O)c2ccc3c(c2)C(=O)c2ccccc2C3=O)cc1	–	–	–	–	–	25
Cc1cc(C)c(C(=O)c2ccc(C(=O)N3CCCCC3)cc2)c(C)c1	–	–	–	28	36	–
c1ccc2c(c1)OCC(CNc1ncnc3sccc13)O2 (stereo not drawn)	–	–	–	–	–	30.7
O=C(NNS(=O)(=O)c1ccc2ccccc2c1)C1CCN(Cc2ccccc2)CC1	–	84.8	–	–	–	–
CCN1C(=O)C(CC(=O)Nc2ccccc2Cl)N(NC(=O)c2cccc(F)c2)C1=S (stereo not drawn)	–	–	–	–	–	–
COc1cc(CNCc2ccc(Br)cc2)cc(OC)c1	–	–	–	15	–	–
CC(C)[N+](C)(C)CC#CC(O)(c1ccccc1)c1ccccc1	–	99	–	–	–	–
O=c1cc(NS(=O)(=O)c2ccccc2)nc(SCc2c(Cl)cccc2Cl)[nH]1	–	–	–	–	–	–
CN1CCC(=O)N([C@H](CSc2ccc(Br)cc2)c2ccccc2)CC1	–	55	–	–	–	–
CN(Cc1ccccc1F)c1cc2c(c3c1ccn3C)C1CCC2C1 (stereo not drawn)	–	–	–	–	–	–
O=S(=O)(c1cc(C(F)(F)F)ccc1Cl)N1CCN(c2ncnc3ccccc23)CC1	–	39	–	–	–	–
Cc1ccc(C2N(c3ccc(F)cc3)C(=O)C3CCCN32)cc1 (stereo not drawn)	–	–	–	–	–	–
CCOc1ccc(C2C(C#N)=C(N)Oc3cc(C)n(Cc4ccco4)c(=O)c32)cc1OC (stereo not drawn)	–	–	–	–	–	–
C=CCOc1ccccc1CN1CCC(Cc2ccccc2)CC1	–	–	–	–	–	–
CC(C)NC(=O)c1ccc2c(c1)N(CC(=O)N1CCCC1)C(=O)C(C)(C)O2	–	–	–	–	–	–
O=C(c1ccc2c(=O)n3c(nc2c1)CCC3)N1CCN(S(=O)(=O)c2ccccc2Br)CC1	–	–	–	–	–	–
COC1=CC(=NCl)C=CC1=NCl	–	–	–	–	–	–
C=CCSc1nnc(NC(=O)CCNC(=O)c2ccccc2Cl)s1	–	–	–	–	–	–
CCC1Oc2ccccc2N(CC(=O)NCCCN2CCOCC2)C1=O (stereo not drawn)	–	–	–	–	–	27
CCOC(=O)c1cnc2c(C(=O)OC)cccc2c1NCCN1CCOCC1	–	–	–	–	–	–
CN1CCN(C(=O)Nc2ccc3c(c2)N(C)C(=O)c2ccccc2S3)CC1	–	–	–	–	–	–
